Measurements from PubChem BioAssay (Tox21).
“And” between values parts separate entries of the source, which are not always exact repeats. Equal values may be shown once. Results filed as inconclusive are left out. Where a call stands in place of a potency, no number is given. More than one record can exist for a structure, and the calls need not agree. The source made the active and inactive calls. Unless noted, the call rests on the fitted dose curve.

Test: qHTS assay for small molecule agonists of the p53 signaling pathway (AID 651631); further: nearly all actives have a fitted effect of over 15% in size
Details: HCT-116 p53RE-bla reporter, beta-lactamase FRET ratio, 16 h; series mostly up to 73.3 µM; activation: at the top concentration
Outline: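 Stably transfected HCT-116 cells (beta-lactamase behind p53 response elements) get compounds after a 5 h settling period; 16 h later at 37 °C, FRET substrate is loaded and fluorescence read after 2 h.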
In the case of CS(=O)(=O)Nc1ccc([N+](=O)[O-])cc1Oc1ccccc1, the Potency is reported as “inactive”.
For O=[N+]([O-])c1cc(N(CCO)CCO)ccc1NCCO, the Potency was “inactive”.
With OCC#CCO the “activation” value was -2.96% [at 95.1 µM] (inactive).
For CC1CC(OC(=O)c2ccccc2O)CC(C)(C)C1 (configuration not stated), the Potency was “inactive”.
In the case of O=C(O)c1ccc([N+](=O)[O-])cc1, the Potency is reported as “inactive”.
With CC(C)NCC(O)COc1cccc2ccccc12 (configuration not stated) the “activation” value was -1.96% [at 95.1 µM] (inactive).
For Oc1ccc2ccccc2c1, the “activation” value was -5.93% (inactive).
In the case of NC(=O)NNc1ccccc1, the Potency is reported as “inactive”.

Test: qHTS assay for small molecules that induce genotoxicity in human embryonic kidney cells expressing luciferase-tagged ATAD5 (AID 651632; active means well fitted activation curve with a large enough effect in the repeat runs; further: nearly all actives have a fitted effect of over 15% in size)
Details: HEK293T ATAD5-luciferase induction, 16 h; series mostly up to 83.3 µM; activation: at the top concentration
Outline: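 Increased luciferase signal from ATAD5-tagged reporter cells indicates DNA-damage-driven ATAD5 induction. HEK293T cells are treated for 16 hr at 37C before detection with Amplite.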
For CCc1ccccc1O, the Potency was “inactive”.
With CN(C)c1cccc(O)c1 the Potency was “inactive”.
With C=C1CC[C@H](O)CC1=C/C=C1\CCC[C@]2(C)[C@@H]([C@H](C)/C=C/[C@H](C)C(C)C)CC[C@@H]12 the Potency was “inactive”.
With CCCCC(CC)COC(C)=O (configuration not stated) the Potency was “inactive”.
With CCCCCCCCCC(=O)O the Potency was “inactive”.
With Oc1ccc2ccccc2c1N=Nc1ccccc1 the Potency was “inactive”.
In the case of O=C1CCCCC1, the Potency is reported as “inactive”.
In the case of CCCCCCC(C)(C)S, the Potency is reported as “inactive”.
In the case of CC(=O)[C@@]1(O)CC[C@H]2[C@@H]3CCC4=CC(=O)CC[C@]4(C)[C@H]3CC[C@@]21C, the Potency is reported as “inactive”.
In the case of O=S(=O)(Oc1ccc(Cl)cc1Cl)c1ccccc1, the Potency is reported as “inactive”.
In the case of Cc1cc(O)cc(C)c1Cl, the Potency is reported as “inactive”.
With NCCNCCNCCNCCN the Potency was “inactive”.
In the case of Cc1ccc(C(=O)O)o1, the Potency is reported as “inactive”.
For CC(C)(C)C(=O)C1C(=O)c2ccccc2C1=O, the Potency was “inactive”.
In the case of CCCCOCCOCCOC(=O)CCCCC(=O)OCCOCCOCCCC, the Potency is reported as “inactive”.
In the case of OC1CCCC1, the Potency is reported as “inactive”.
With CC1=CC[C@H]2C[C@@H]1C2(C)C the Potency was “inactive”.
For CC1=C(/C=C/C(C)=C/C=C/C(C)=C/CO)C(C)(C)CCC1, the Potency was “inactive”.
With ClC1=C(Cl)C(Cl)(Cl)C(Cl)=C1Cl the Potency was “inactive”.
With CCCCCC/C=C/CCCCCCCC(=O)O the Potency was “inactive”.
In the case of O=Nc1ccc(O)cc1, the Potency is reported as “inactive”.
For CC(C)(N=C=O)c1cccc(C(C)(C)N=C=O)c1, the Potency was “inactive”.
With CN(CCOc1ccc(CC2SC(=O)NC2=O)cc1)c1ccccn1 (configuration not stated) the Potency was “inactive”.
In the case of Nc1c(S(=O)(=O)O)cc(Br)c2c1C(=O)c1ccccc1C2=O, the Potency is reported as “inactive”.
In the case of CCCCCCCCCCCCOCC1CO1 (configuration not stated), the Potency is reported as “inactive”.

Test: qHTS assay for small molecule agonists of the p53 signaling pathway - cell viability (AID 651633); further: nearly all actives have a fitted effect of over 30% in size; further: potency means the concentration at half of the fitted maximal effect
Details: p53RE-bla HCT-116 viability, ATP luminescence, 16 h; series mostly up to 83.3 µM; activity change, negative = cytotoxicity: at the top concentration
Outline: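 p53RE-bla cells, seeded at 4,000 per well and rested 5 h at 37 C/5% CO2, received compounds in DMSO for 16 h at 37 C. CellTiter-Glo was then added, and luminescence was read after 30 min at room temperature to gauge cytotoxicity.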
In the case of CCc1ccccc1O, the Potency is reported as “inactive”.
For CN(C)c1cccc(O)c1, the Potency was “inactive”.
For O=C1N=C(O)CN1/N=C/c1ccc(-c2ccc([N+](=O)[O-])cc2)o1, the Potency was “inactive”.
In the case of CS(=O)(=O)Nc1ccc([N+](=O)[O-])cc1Oc1ccccc1, the Potency is reported as “inactive”.
For C=C1CC[C@H](O)CC1=C/C=C1\CCC[C@]2(C)[C@@H]([C@H](C)/C=C/[C@H](C)C(C)C)CC[C@@H]12, the Potency was 54 µM (active) and 68.6 µM (active).
In the case of O=[N+]([O-])c1cc(N(CCO)CCO)ccc1NCCO, the Potency is reported as “inactive”.
In the case of CCCCCCCCCC(=O)O, the Potency is reported as “inactive”.
In the case of OCC#CCO, the Potency is reported as “inactive”.
With CC1CC(OC(=O)c2ccccc2O)CC(C)(C)C1 (configuration not stated) the “activity change, negative = cytotoxicity” value was -17.9% (inactive).
In the case of Oc1ccc2ccccc2c1N=Nc1ccccc1, the Potency is reported as “inactive”.
With O=C1CCCCC1 the Potency was “inactive”.
With O=C(O)c1ccc([N+](=O)[O-])cc1 the Potency was “inactive”.
For CC(C)n1c(/C=C/[C@@H](O)C[C@@H](O)CC(=O)O)c(-c2ccc(F)cc2)c2ccccc21, the “activity change, negative = cytotoxicity” value was -20% (inactive).
In the case of CC1COc2ccccc2N1C(=O)C(Cl)Cl (configuration not stated), the Potency is reported as “inactive”.
In the case of CC(C)NCC(O)COc1cccc2ccccc12 (configuration not stated), the Potency is reported as “inactive”.
For CCCCCCCCCCC=CC1CC(=O)OC1=O (configuration not stated), the Potency was 61.4 µM (active) and inactive.
In the case of Cc1cc(O)cc(C)c1Cl, the Potency is reported as “inactive”.
With NCCNCCNCCNCCN the Potency was “inactive”.
For Cc1ccc(C(=O)O)o1, the Potency was “inactive”.
In the case of CC(C)(C)C(=O)C1C(=O)c2ccccc2C1=O, the Potency is reported as “inactive”.
With CCCCOCCOCCOC(=O)CCCCC(=O)OCCOCCOCCCC the Potency was “inactive”.
With OC1CCCC1 the Potency was “inactive”.
With Oc1ccc2ccccc2c1 the Potency was “inactive”.
With CC1=CC[C@H]2C[C@@H]1C2(C)C the Potency was “inactive”.
For CC1=C(/C=C/C(C)=C/C=C/C(C)=C/CO)C(C)(C)CCC1, the “activity change, negative = cytotoxicity” value was 3.86% (inactive).
For CCOC(=O)C1OC1c1ccccc1 (configuration not stated), the Potency was “inactive”.
In the case of ClC1=C(Cl)C(Cl)(Cl)C(Cl)=C1Cl, the Potency is reported as 13.8 µM (active).
For CCCCCC/C=C/CCCCCCCC(=O)O, the Potency was “inactive”.
For O=Nc1ccc(O)cc1, the Potency was “inactive”.
For CC(C)(N=C=O)c1cccc(C(C)(C)N=C=O)c1, the Potency was “inactive”.
In the case of CN(CCOc1ccc(CC2SC(=O)NC2=O)cc1)c1ccccn1 (configuration not stated), the Potency is reported as “inactive”.
With NC(=O)NNc1ccccc1 the Potency was “inactive”.
With Nc1c(S(=O)(=O)O)cc(Br)c2c1C(=O)c1ccccc1C2=O the Potency was “inactive”.
For CCCCCCCCCCCCOCC1CO1 (configuration not stated), the Potency was “inactive”.

Test: qHTS assay for small molecules that induce genotoxicity in human embryonic kidney cells expressing luciferase-tagged ATAD5 - cell viability (AID 651634); further: nearly all actives have a fitted effect of over 25% in size; further: potency means the concentration at half of the fitted maximal effect
Details: HEK293T ATAD5-luc cells viability, CellTiter-Fluor, 15.5 h; series mostly up to 83.3 µM; activity, negative = cytotoxicity: at the top concentration
Outline: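 Cytotoxicity counterscreen in HEK293T cells bearing an ATAD5-luciferase reporter: live-cell protease activity measured by CellTiter-Fluor fluorescence after 15.5 hr compound exposure.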
For CCc1ccccc1O, the Potency was “inactive”.
With CN(C)c1cccc(O)c1 the Potency was “inactive”.
In the case of O=C1N=C(O)CN1/N=C/c1ccc(-c2ccc([N+](=O)[O-])cc2)o1, the “activity, negative = cytotoxicity” value is reported as -17.7% (inactive).
In the case of C=C1CC[C@H](O)CC1=C/C=C1\CCC[C@]2(C)[C@@H]([C@H](C)/C=C/[C@H](C)C(C)C)CC[C@@H]12, the Potency is reported as “inactive”.
In the case of CCCCC(CC)COC(C)=O (configuration not stated), the Potency is reported as “inactive”.
In the case of CCCCCCCCCC(=O)O, the Potency is reported as “inactive”.
For OCC#CCO, the Potency was “inactive”.
In the case of CC1CC(OC(=O)c2ccccc2O)CC(C)(C)C1 (configuration not stated), the Potency is reported as “inactive”.
For Oc1ccc2ccccc2c1N=Nc1ccccc1, the Potency was 30.6 µM (active) and 48.6 µM (active).
For O=C1CCCCC1, the Potency was “inactive”.
In the case of O=C(O)c1ccc([N+](=O)[O-])cc1, the Potency is reported as “inactive”.
For CC1COc2ccccc2N1C(=O)C(Cl)Cl (configuration not stated), the Potency was “inactive”.
With CCCCCCC(C)(C)S the Potency was “inactive”.
In the case of CC(=O)[C@@]1(O)CC[C@H]2[C@@H]3CCC4=CC(=O)CC[C@]4(C)[C@H]3CC[C@@]21C, the Potency is reported as “inactive”.
For CC(C)NCC(O)COc1cccc2ccccc12 (configuration not stated), the Potency was “inactive”.
With CCCCCCCCCCC=CC1CC(=O)OC1=O (configuration not stated) the “activity, negative = cytotoxicity” value was 10.3% (inactive).
In the case of O=S(=O)(Oc1ccc(Cl)cc1Cl)c1ccccc1, the Potency is reported as “inactive”.
For Cc1cc(O)cc(C)c1Cl, the Potency was “inactive”.
For NCCNCCNCCNCCN, the Potency was “inactive”.
For Cc1ccc(C(=O)O)o1, the Potency was “inactive”.
For CC(C)(C)C(=O)C1C(=O)c2ccccc2C1=O, the Potency was 17.1 µM (active) and 7.7 µM (active).
With CCCCOCCOCCOC(=O)CCCCC(=O)OCCOCCOCCCC the Potency was “inactive”.
In the case of OC1CCCC1, the Potency is reported as “inactive”.
For Oc1ccc2ccccc2c1, the Potency was “inactive”.
In the case of CC1=CC[C@H]2C[C@@H]1C2(C)C, the Potency is reported as “inactive”.
With CC1=C(/C=C/C(C)=C/C=C/C(C)=C/CO)C(C)(C)CCC1 the Potency was “inactive”.
For CCOC(=O)C1OC1c1ccccc1 (configuration not stated), the Potency was “inactive”.
For ClC1=C(Cl)C(Cl)(Cl)C(Cl)=C1Cl, the Potency was 6.9 µM (active) and 15.4 µM (active).
With CCCCCC/C=C/CCCCCCCC(=O)O the Potency was “inactive”.
In the case of O=Nc1ccc(O)cc1, the “activity, negative = cytotoxicity” value is reported as 10.4% (inactive).
For CC(C)(N=C=O)c1cccc(C(C)(C)N=C=O)c1, the Potency was “inactive”.
For CN(CCOc1ccc(CC2SC(=O)NC2=O)cc1)c1ccccn1 (configuration not stated), the Potency was “inactive”.
For NC(=O)NNc1ccccc1, the Potency was “inactive”.
With Nc1c(S(=O)(=O)O)cc(Br)c2c1C(=O)c1ccccc1C2=O the Potency was 30.6 µM (active).
For CCCCCCCCCCCCOCC1CO1 (configuration not stated), the Potency was “inactive”.
